Here are results for 8 molecules from PubChem BioAssay (NCI).

The panel holds about 83,000 compounds, 20% with a hit somewhere; the sample as a whole holds those more often.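 Assay: single dose, 48 h. Readout: percent growth (0 = no net growth; negative = cell death). Active: <10.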 A number with no mark means an inactive call. Calls of active or inactive are those of the source.

Among the test systems are HCT-15 colon; HT29 colon; SNB-75 CNS; SNB-19 CNS; U251 CNS; SK-MEL-5 melanoma; UACC-62 melanoma; LOX IMVI melanoma; SK-MEL-28 melanoma; SK-MEL-2 melanoma; EKVX NSCLC; SN12C renal; UO-31 renal; TK-10 renal; ACHN renal; CAKI-1 renal; A498 renal; CCRF-CEM leukemia; MOLT-4 leukemia; PC-3 prostate.
What all share (assay): NCI-60 one-dose screen, 48 h (100 = growth as untreated, 0 = no growth, -100 = all killed)
Common to all, as to details: 10 µM unless noted

In the case of `COc1ccc(/C=C/C(=O)c2cc3c(N)c(C(=O)Nc4ccc(OC)cc4)sc3nc2C)cc1`, the growth was 20.6% with HCT-15 colon; -18% (active) in the assay on HT29 colon; 2.43% (active) in the assay with SNB-75 CNS; 16.3% with SNB-19 CNS; 20.2% with U251 CNS; 9.81% (active) in the assay with SK-MEL-5 melanoma. Further, the growth in the assay on UACC-62 melanoma was 21.8%; in the assay with LOX IMVI melanoma, 31.6%; in the assay with SK-MEL-28 melanoma, 55.7%; in the assay on SK-MEL-2 melanoma it was 15.4%; in the assay on EKVX NSCLC, 45.2%; in the assay with SN12C renal, 31.6%. Besides, the growth is 41% in the assay on UO-31 renal; 40.8% in the assay with TK-10 renal; 42.6% with ACHN renal; 24.8% with CAKI-1 renal; 18.6% with A498 renal; 19.9% in the assay on CCRF-CEM leukemia. The growth in the assay with MOLT-4 leukemia was 33.3%.

On to `COc1ccc(Nc2ncccc2NC(=O)c2cn(Cc3cccc(Oc4ccccc4)c3)nn2)cc1OC`, for which the growth was 67.7% with HCT-15 colon; 81.1% in the assay with HT29 colon; 76.2% in the assay with SNB-75 CNS; 79.2% with SNB-19 CNS; 74.5% in the assay on U251 CNS; 45.1% in the assay with SK-MEL-5 melanoma. Also, the growth in the assay with UACC-62 melanoma is 57.5%; with LOX IMVI melanoma, 67%; with SK-MEL-28 melanoma it was 83.4%; with SK-MEL-2 melanoma it was 95.1%; in the assay with EKVX NSCLC it was 68%; in the assay with SN12C renal it was 81.1%. Further, the growth in the assay with UO-31 renal is 54.4%; in the assay on TK-10 renal, 96.5%; in the assay with ACHN renal it was 93.9%; in the assay with CAKI-1 renal, 82%; in the assay on A498 renal, 69.6%; in the assay on CCRF-CEM leukemia, 74.7%. In addition, in the assay on MOLT-4 leukemia, the growth is 48.1%.

`O=C(/C=C/c1ccccc1)Nc1ncc(Cc2ccccc2)s1`: the growth in the assay on HCT-15 colon is 14.2%; in the assay on HT29 colon, 4.97% (active); in the assay on SNB-75 CNS, -2.19% (active); in the assay on SNB-19 CNS, 42.6%; in the assay with U251 CNS it was 9.07% (active); with SK-MEL-5 melanoma, 30.6%. In addition, the growth is 3.28% (active) with UACC-62 melanoma; 6.49% (active) in the assay with LOX IMVI melanoma; 47% with SK-MEL-28 melanoma; 26.1% in the assay with SK-MEL-2 melanoma; 23.2% in the assay with EKVX NSCLC; 32.4% in the assay on SN12C renal. For the same molecule, the growth is 30.4% in the assay with UO-31 renal; 35% in the assay on TK-10 renal; 26.5% in the assay with ACHN renal; 27.8% in the assay on CAKI-1 renal; 12.6% with A498 renal; 20.3% in the assay on CCRF-CEM leukemia. For the same molecule, the growth with MOLT-4 leukemia was 22.6%.

On to `Cc1ccc(S(=O)(=O)n2cc(C3C(Cl)C(=O)N3c3ccc(N4CCOCC4=O)cc3)c3ccccc32)cc1` (stereo not drawn), for which the growth in the assay with HCT-15 colon was 28%; in the assay on HT29 colon it was 56.6%; with SNB-75 CNS, 31.1%; in the assay with SNB-19 CNS, 70.8%; in the assay with U251 CNS it was 48.7%; with SK-MEL-5 melanoma, 43.8%. Moreover, the growth in the assay with UACC-62 melanoma is 51.3%; in the assay on LOX IMVI melanoma, 34.2%; in the assay with SK-MEL-28 melanoma, 69.3%; in the assay on SK-MEL-2 melanoma, 74.7%; in the assay with EKVX NSCLC it was 72.6%; with SN12C renal, 44.5%. In addition, the growth is 37.6% in the assay on UO-31 renal; 88% in the assay on TK-10 renal; 71.4% with ACHN renal; 24.9% with CAKI-1 renal; 65.8% in the assay with A498 renal; 29.5% in the assay on CCRF-CEM leukemia. In the assay on MOLT-4 leukemia, the growth is 47.5%.

Regarding `CCOC(=O)c1n[nH]n2c1nc(=O)c1cnn(C)c12`, the growth is 105% with HCT-15 colon; 107% with HT29 colon; 103% in the assay with SNB-75 CNS; 102% in the assay with SNB-19 CNS; 100% in the assay on U251 CNS; 97.7% in the assay on PC-3 prostate. Further, the growth is 105% in the assay on SK-MEL-5 melanoma; 103% in the assay with LOX IMVI melanoma; 113% in the assay on SK-MEL-28 melanoma; 102% in the assay on EKVX NSCLC; 105% in the assay on SN12C renal; 84.4% in the assay on UO-31 renal. Further, the growth in the assay with TK-10 renal is 97.6%; with ACHN renal it was 105%; with CAKI-1 renal, 103%; with A498 renal it was 110%; in the assay on CCRF-CEM leukemia, 95.6%.

Turning to `COc1ccc(C(O)c2cc3c(N)c(C(=O)Nc4cccc(Cl)c4)sc3nc2C)cc1` (stereo not drawn), the growth in the assay with HCT-15 colon was 11.6%; in the assay with HT29 colon, 8.32% (active); in the assay on SNB-75 CNS, 31.2%; in the assay on SNB-19 CNS it was 28.3%; in the assay on U251 CNS, 23.6%; in the assay on SK-MEL-5 melanoma, -16.9% (active). The growth with UACC-62 melanoma was 27.5%; in the assay on LOX IMVI melanoma, 30.7%; in the assay on SK-MEL-28 melanoma it was 65.8%; with SK-MEL-2 melanoma, 53.7%; in the assay with EKVX NSCLC, 48.4%; with SN12C renal it was 22.2%. The growth was 45.4% in the assay with UO-31 renal; 64% in the assay with TK-10 renal; 30.3% in the assay on ACHN renal; 24.7% with CAKI-1 renal; 8.34% (active) with A498 renal; 8.82% (active) with CCRF-CEM leukemia.

Turning to `CC[C@]12C=CCN3CC[C@@]4(c5ccc(OC)cc5N(C)[C@H]4[C@@](O)(C(=O)OC)[C@@H]1OC(=O)CCCN1CCOCC1)[C@@H]32`, the growth in the assay with HCT-15 colon is 110%; in the assay with HT29 colon it was 110%; in the assay with SNB-75 CNS, 91.5%; in the assay with SNB-19 CNS it was 101%; in the assay with U251 CNS it was 101%; with SK-MEL-5 melanoma, 103%. Also, the growth in the assay on UACC-62 melanoma was 97.6%; with LOX IMVI melanoma, 110%; with SK-MEL-28 melanoma it was 109%; with SK-MEL-2 melanoma it was 109%; in the assay with EKVX NSCLC it was 111%; in the assay with SN12C renal, 105%. Also, the growth with UO-31 renal is 94.1%; in the assay with TK-10 renal, 99.8%; with ACHN renal, 110%; with CAKI-1 renal, 94.2%; with A498 renal it was 113%; in the assay on CCRF-CEM leukemia, 107%. For the same molecule, the growth with MOLT-4 leukemia is 102%.

For `CCn1cc(C2=C(c3cn(C)c4ncccc34)C(=O)NC2=O)c2cccnc21`, the growth was 67.6% in the assay on HCT-15 colon; 72.4% in the assay with HT29 colon; -10.8% (active) in the assay on SNB-75 CNS; 87.7% with SNB-19 CNS; 76.7% in the assay with U251 CNS; 66% in the assay on PC-3 prostate. For the same molecule, the growth in the assay on SK-MEL-5 melanoma was 86.3%; in the assay on LOX IMVI melanoma, 66.5%; in the assay with SK-MEL-28 melanoma, 90.7%; with SK-MEL-2 melanoma, 84.8%; with EKVX NSCLC, 54.6%; in the assay on SN12C renal, 68.5%. Besides, the growth in the assay on UO-31 renal is 50%; with TK-10 renal, 69.4%; in the assay with CAKI-1 renal it was 61.6%; in the assay on A498 renal, -2.35% (active); in the assay with CCRF-CEM leukemia, 65.8%; in the assay on MOLT-4 leukemia, 81.9%.
